The whole screen tested about 230,000 compounds, of which about 1,500 (0.65%) were called active. Entries that show only a call come without a potency. Inconclusive results (about 3%) are left out. Only a selection was taken, and actives are over-represented in it overall. A number with no mark means an inactive call. Calls come from the whole dose curve; as a rule, active = well fitted inhibition curve with a large enough effect; inconclusive = small, poorly fitted or top-dose-only effect; inactive = no such curve, though single readings can be large or run the other way.
Potency is the fitted concentration of half-maximal effect.

Chain of Lethal(3)malignant brain tumor-like protein 1 (Homo sapiens) (Q9Y468 whole entry, looked up): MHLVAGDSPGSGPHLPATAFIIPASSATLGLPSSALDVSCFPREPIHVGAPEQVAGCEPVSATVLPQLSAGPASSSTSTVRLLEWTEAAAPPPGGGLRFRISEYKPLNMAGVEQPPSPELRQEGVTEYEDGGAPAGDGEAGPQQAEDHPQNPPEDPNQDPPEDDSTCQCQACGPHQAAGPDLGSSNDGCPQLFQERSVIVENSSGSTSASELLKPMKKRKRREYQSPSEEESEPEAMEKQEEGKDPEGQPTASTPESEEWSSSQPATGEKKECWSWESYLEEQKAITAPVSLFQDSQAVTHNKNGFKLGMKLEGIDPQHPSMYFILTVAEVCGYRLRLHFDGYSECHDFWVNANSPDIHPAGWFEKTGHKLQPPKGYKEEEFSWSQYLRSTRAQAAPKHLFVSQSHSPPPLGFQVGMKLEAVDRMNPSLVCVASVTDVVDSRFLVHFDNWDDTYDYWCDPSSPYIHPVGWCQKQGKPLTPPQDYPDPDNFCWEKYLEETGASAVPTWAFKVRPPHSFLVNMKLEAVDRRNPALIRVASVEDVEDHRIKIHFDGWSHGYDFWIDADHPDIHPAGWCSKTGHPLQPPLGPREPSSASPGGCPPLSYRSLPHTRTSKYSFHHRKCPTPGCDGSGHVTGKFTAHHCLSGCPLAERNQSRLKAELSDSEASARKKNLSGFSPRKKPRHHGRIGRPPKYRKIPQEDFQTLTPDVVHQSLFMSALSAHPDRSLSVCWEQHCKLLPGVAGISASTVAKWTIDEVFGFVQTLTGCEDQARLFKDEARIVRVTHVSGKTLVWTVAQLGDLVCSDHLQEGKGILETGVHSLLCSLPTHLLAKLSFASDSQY

This experiment deals with Lethal(3)malignant brain tumor-like protein 1 (Homo sapiens) (UniProt Q9Y468). In words: qHTS Assay for the Inhibitors of L3MBTL1. Note: nearly all actives have a fitted effect of over 60% in size. The conditions noted are these: AlphaScreen L3MBTL1–H3K9me1 peptide binding; series mostly up to 57.1 µM. The gist of the method:
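Read-out is AlphaScreen signal from streptavidin donor and nickel chelate acceptor beads (10 ug/mL final each) bridging L3MBTL1 (50 nM) and biotinylated K9-monomethylated H3(1-15) peptide (75 nM), after 30 min compound exposure at room temperature.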
Regarding `C[C@H](NC(=O)c1nc[nH]c1C(=O)NCC(=O)OC(C)(C)C)c1ccccc1`, the Potency entry was “inactive”.
As for `CCOc1c(Br)cc(/C=C2\C(=O)N(CCC#N)N=C2C)cc1OC`, the Potency was 14.1 µM (active).
The same measure, in the same setting: the same measure for `O=C1CCCC(O)=C1N=Nc1ccc(S(=O)(=O)N2CCOCC2)cc1`: “inactive”.
With `CCOc1ccc(NC(=O)CCC(=O)N/N=C/c2ccc([N+](=O)[O-])s2)cc1`, the Potency entry is “inactive”.
For the compound `COc1ccc(NC(=O)Nc2ccc3nsnc3c2)cc1`, the Potency entry was “inactive”.
In the case of `O=[N+]([O-])c1cccc(/C([O-])=C(/C(=S)Nc2ccccc2F)[n+]2ccccc2)c1`, the Potency entry is “inactive”.
As for `O=C(N/N=C/C=C/c1ccco1)c1cccs1`, the Potency is 31.6 µM (active).
As to `CSc1nc(-c2ccco2)nn1C(=O)CCc1ccccc1`, the Potency result is “inactive”.
`COc1ccc(Cc2nnc(N/N=C/c3ccccc3O)[nH]c2=O)cc1OC`: the Potency was 8.91 µM (active).
On to `COc1ccc(Cc2nnc(NC(=O)c3ccc(OC)cc3OC)s2)cc1`, for which the activity, negative = inhibition is 1.66% [at 2.29 µM].
On to `CCCNC(=O)CCn1cc(-c2ccc(OC)cc2)nc1CCN`, for which the Potency entry was “inactive”.
On to `CC[C@]12c3[nH]c4ccc(Cl)cc4c3CCN1C(=O)[C@@H](CC(=O)NCCN1CCOCC1)C[C@@H]2C(=O)N1CCN(C(=O)C2CC2)CC1`, for which the Potency entry was “inactive”.
Turning to `Cn1c2ccccc2c(=O)c2c(=O)n(Cc3ccco3)c(COc3ccccc3)nc21`, the Potency was 12.6 µM (active).
`Cc1ccc(N=C2NC(=O)/C(=C/C=C/c3ccco3)S2)cc1C`: the Potency was 22.4 µM (active).
Consider `COc1ccc(N=C(C)c2sc3ccccc3c2O)cc1`, for which the Potency entry is “inactive”.
For the compound `CC1CN(C(=O)c2ccc([N+](=O)[O-])s2)CC(C)O1` (configuration not stated), the Potency entry is “inactive”.
As to `CCCCOC(=O)Nc1nccs1`, the Potency was 8.91 µM (active).
The same measure, in the same setting: the same measure for `COc1ccc2c(C(=O)c3ccc(C)cc3)n(CCC(N)=O)[n+]([O-])c2c1`: “inactive”; for `Cc1c(C(=O)N/N=C/c2ccccc2)[nH]c2c([N+](=O)[O-])cccc12`: “inactive”.
On to `CCOC(=O)N1CCN(C(=O)c2ccccc2SCC(=O)NCC2CCCCC2)CC1`, for which the Potency result was “inactive”.
As for `O=[N+]([O-])c1ccc2c(c1)Nc1nc3ccccc3nc1N2`, the Potency entry was “inactive”.
`CCCN=C1N(C)C[C@@H]2[C@@H]3C(=O)N(Cc4ccccc4)C(=O)[C@@H]3[C@](C)(C(=O)OC)N12`: the Potency entry was “inactive”.
With `COc1cc2c(-c3ccc4c(c3)OCO4)c(-c3ccsc3)oc(=O)c2cc1OC`, the Potency result is “inactive”.
Turning to `O=C(NCc1ccccn1)c1cc(-c2ccccc2Cl)on1`, the Potency result was “inactive”.
Consider `Cc1cccc(-n2ncc3c(=O)[nH]c(SCC(=O)Nc4cc(C)on4)nc32)c1`, for which the Potency entry is “inactive”.
Regarding `C=C1c2c(Cl)ccc(O)c2C(O)=C2C(=O)[C@]3(O)C(O)=C(C(N)=O)C(=O)[C@@H](N(C)C)[C@@H]3[C@@H](O)C12` (some centres not stated), the Potency is 0.447 µM (active).
As to `O=C(COc1coc(CN2CCN(c3ccccc3)CC2)cc1=O)N1CCc2ccccc21`, the Potency result was “inactive”.
Turning to `CCOc1cc(/C=N/O)cc(Br)c1OC`, the Potency result is “inactive”.
As to `CCCCN(C(=O)CCNC(=O)NC12CC3CC(CC(C3)C1)C2)c1c(N)n(CCCC)c(=O)[nH]c1=O`, the Potency entry was “inactive”.
Consider `COc1ccc(NS(=O)(=O)c2ccc(C)c(C(=O)N(C)Cc3ccc(OC)cc3OC)c2)cc1`, for which the Potency result is “inactive”.
Regarding `COc1ccc(C(=O)CSc2nnc(COc3ccccc3)n2Cc2ccco2)cc1`, the Potency entry was “inactive”.
On to `CC[C@@]1(C(=O)OC)N[C@H](CN(C)C(C)=O)[C@@H]2C(=O)N(C)C(=O)[C@@H]21`, for which the Potency result is “inactive”.
As to `CC(=O)c1c(C)[nH]c(C(=O)COc2ccc3c(C)cc(=O)oc3c2)c1C`, the Potency entry was “inactive”.
Consider `O=C(COC(=O)c1ccc(O)cc1)Nc1nccs1`, for which the Potency entry was “inactive”.
As for `CC(C)(C)OC(=O)NCCCCCNC(=O)c1[nH]cnc1C(=O)Nc1nccs1`, the Potency was 28.2 µM (active).
Regarding `CN(CC(=O)O)C(=O)c1ccccc1`, the Potency entry was “inactive”.
For `CCOC(=O)N1CCN(C(=O)C(C)NC(=O)c2ccco2)CC1` (configuration not stated), the Potency entry is “inactive”.
For `COc1cc(C=NNC(=O)c2cccnc2)ccc1OC(=O)c1ccccc1F`, the Potency result is “inactive”.
On to `O=C(O)c1cccc(N2C(=O)Nc3ccccc3N2O)c1`, for which the Potency entry is “inactive”.
Consider `Cc1cc(C=O)c(C)n1-c1ccc(NC2CCCCC2)c([N+](=O)[O-])c1`, for which the Potency was 15.8 µM (active).
On to `COc1ccc2nc3n(c(=O)c2c1)-c1cc(C)ccc1C(=O)NC3Cc1ccc(O)cc1` (configuration not stated), for which the Potency result is “inactive”.
On the same count and under the same terms, the same measure for `CC(OC(=O)CNC(=O)c1ccc(Cl)c([N+](=O)[O-])c1)C(=O)NCc1ccco1` (configuration not stated): “inactive”; for `CCCCOC(=O)Nc1nnc(CC(=O)NCc2ccccc2)s1`: “inactive”.
For the compound `COc1ccc(OCCCC(=O)Nc2cccc(S(=O)(=O)N3CCCCCC3)c2)cc1`, the Potency entry is “inactive”.
As to `Cc1ccc(S(=O)(=O)CCC(=O)OCC(=O)NCCc2ccc(S(N)(=O)=O)cc2)cc1`, the Potency result was “inactive”.
As for `CCOCCOC(=O)C1=C(C)NC(=O)NC1c1ccc2c(c1)OCO2` (configuration not stated), the Potency entry is “inactive”.
The same measure, in the same setting: the same measure for `O=C(COC(=O)CSc1ccccc1)Nc1ccc(F)cc1F`: “inactive”; for `CN(C(=O)CSc1nnc(-c2ccc(C(C)(C)C)cc2)n1C)C1CCS(=O)(=O)C1` (configuration not stated): “inactive”.
As to `Cc1csc(=O)n1CC(=O)Nc1ccc(S(C)(=O)=O)cc1`, the Potency entry is “inactive”.
Take `CC(C)(C)c1cc(C(=O)N/N=C/c2ccc([N+](=O)[O-])s2)n[nH]1`: the Potency result was “inactive”.
For `CC1(c2ccccc2)NC(=O)N(CC(=O)N2CC(=O)Nc3ccccc32)C1=O` (configuration not stated), the Potency result is “inactive”.
`CCCCN1C(=O)C(C)=C(C)C1OCCc1ccc(OC)c(OC)c1` (configuration not stated): the activity, negative = inhibition was 0.955% [at 2.29 µM].

The record behind these values is PubChem BioAssay AID485360 (National Center for Advancing Translational Sciences (NCATS), 2010).
